Rows were chosen to be rich in hits. Some 3.6% of all compounds tested hit in one or more screens of this group.
Rango release inh – inhibition of RanGTP-driven Rango-importin beta dissociation; Potency, µM (doses to about 46.1 µM); 340,000 compounds, 0.071% hits; O95149+P62826; Biochemical FRET Rango-importin beta, RanGTP-induced dissociation; AID 540253; calls by dose curve; note: nearly all actives have a fitted effect of over 45% in size
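Rango (0.1 uM)–importin beta (0.25 uM) complex; RanGTP-RCC1 trigger; 45 min RT; CFP/YFP FRET read.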
Rango complex inh – inhibitors of Rango-importin beta complex formation; Q14974; Rango CFP/YFP FRET sensor + importin beta, 45 min; Potency, µM (series often up to 92.2 µM); 340,000 compounds, 0.031% hits; calls by dose curve; note: nearly all actives have a fitted effect of over 15% in size
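Inhibition scored from the CFP 486 nm/YFP 530 nm FRET ratio 45 min after adding 0.125 microM importin beta to 50 nM Rango biosensor preincubated 5 min with compound (room temperature, PBS with DTT, Tween-20, BSA). No-importin wells as positive control.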
PLK1 PBD inh – inhibitors of human PLK1 polo-box domain binding | AID 720504 | Potency, µM, hits mostly inhibitors | Plk1 PBD binding of FITC phosphopeptide, fluorescence polarization | 360,000 compounds, 2.8% hits; note: series mostly up to about 57 µM; nearly all actives have a fitted effect of over 65% in size
VDR inh – vitamin D3 receptor (human) inhibition; P11473; VDR-SRC2-3 peptide fluorescence polarization, 2 h; Potency, µM, usual class: inhibitors; 400,000 compounds, 0.93% hits
Target sequence (P11473 whole entry, looked up): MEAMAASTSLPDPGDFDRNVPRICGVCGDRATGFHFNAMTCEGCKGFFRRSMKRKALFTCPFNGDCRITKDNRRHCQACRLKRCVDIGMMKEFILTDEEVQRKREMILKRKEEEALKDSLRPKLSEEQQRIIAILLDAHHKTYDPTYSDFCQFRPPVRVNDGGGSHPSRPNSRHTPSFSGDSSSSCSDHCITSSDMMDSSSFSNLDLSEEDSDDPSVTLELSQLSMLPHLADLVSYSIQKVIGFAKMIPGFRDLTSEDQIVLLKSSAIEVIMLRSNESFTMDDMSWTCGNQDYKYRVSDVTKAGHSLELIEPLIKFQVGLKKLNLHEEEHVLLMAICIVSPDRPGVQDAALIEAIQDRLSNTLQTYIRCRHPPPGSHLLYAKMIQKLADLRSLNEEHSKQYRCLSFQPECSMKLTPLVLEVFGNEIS
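Fluorescence polarization assay of small-molecule disruption of VDR binding to coregulator peptide SRC2-3. Compounds and controls pin-transferred, then read after 2 h incubation at ambient room temperature.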
GCN5L2 inh – blocks human GCN5L2 histone acetyltransferase; Q92830; GCN5L2 HAT assay, ThioGlo1 CoA-SH fluorescence; Potency, µM (titrated, usually from 58.9 µM), usual class: inhibitors; 390,000 compounds, 0.21% hits
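qHTS, 1536-well. 20nM enzyme, pH 7.5 HEPES/EDTA/Tween-20 buffer; 15 min compound preinc., RT. Start: 75uM H3(1-25), 70uM AcCoA, 50uM ThioGlo1. Read Ex340/Em540 at t=0 (autofluorescence flag) and t=20 min.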
PI5P4K alpha inh – inhibitors of human PI5P4K alpha. P48426. PI5P4Kalpha enzyme, ADP-Glo luminescence, 60 min; stronger effect = lower value. max response, %. 330,000 compounds, 1.2% hits. AID 652105; active = max response of -50% or lower; inconclusive = between -30% and -50%; inactive = -30% or higher; note: value at the top dose of about 77 µM
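Single end-point luminescence (ADP-Glo) quantified ADP from PI5P4Kalpha turnover; ATP 5 microM final, 1 h at RT, 0.1% CHAPS and 0.28 mM EGTA in HEPES pH 7.4.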
Numbers stand for hits; i = inactive; ? = inconclusive; nt = no result given. Unless noted, calls come from the whole dose curve; as a rule, active = well fitted curve in the direction sought with a large enough effect; inconclusive = small, poorly fitted or top-dose-only effect, or another doubt; inactive = no such curve, though single readings can be large; an effect the other way counts as inactive or inconclusive.

SMILES | Rango release inh | Rango complex inh | PLK1 PBD inh | VDR inh | GCN5L2 inh | PI5P4K alpha inh
Cc1ccc(/C=C2\SC(=S)N(/N=C/c3cc([N+](=O)[O-])ccc3O)C2=O)o1 | i | i | 12µM | ? | ? | -84
C=CC[C@](C)(O)c1ccccc1 | nt | nt | nt | i | nt | nt
O=C(CSc1n[nH]c(-c2ccccc2Cl)n1)N1CCN(c2ccc(F)cc2)CC1 | nt | nt | nt | i | i | nt
Cc1cc2cc3c(cc2nc1SCc1ccc(C(=O)O)cc1)OCCO3 | i | i | 30µM | i | i | i
O=C(/C=C/c1ccc(O)c(O)c1)c1ccc(O)cc1O | nt | nt | nt | ? | i | nt
Cc1ccccc1-c1noc(-c2ccc(N3CCN(C)CC3)c([N+](=O)[O-])c2)n1 | nt | nt | nt | i | i | nt
Cc1cc(-c2c(C)[nH]n(-c3ccc(Cl)cc3)c2=O)n(-c2ccc(Cl)cc2)n1 | i | i | i | i | i | i
Cc1ccccc1-c1n[nH]c(=S)n1/N=C/C=C/c1ccco1 | ? | ? | ? | 70.8µM | i | -83.8
CN(C)c1nc(NCc2ccccc2)nc(N/N=C/c2cccc(Br)c2)n1 | i | i | 11.9µM | ? | i | i
CCc1ccc(N2CC(C)Cn3c2nc2c3c(=O)n(CC(=O)O)c(=O)n2C)cc1 (stereo not drawn) | nt | nt | nt | i | i | nt
COc1cccc(CNC(=O)Cn2ccc3cc(S(=O)(=O)N4CCCC4)ccc32)c1OC | i | ? | 29.9µM | i | i | i
COc1cc(NC(=S)Nc2cccnc2)cc(OC)c1 | i | i | 24µM | i | i | i
COc1cccc(/C=N\NC(=O)c2sc(N)nc2C)c1OC | i | i | 26.7µM | i | i | ?
CCOc1ccc(S(=O)(=O)N(CC(=O)Nc2ccc3c(c2)OCO3)c2ccccc2)cc1 | nt | nt | nt | i | i | nt
COC(=O)NC(=S)Nc1ccc(Oc2ccc(Cl)cc2Cl)c(Cl)c1 | i | i | 3µM | i | i | i
CNc1sc(C(=O)c2ccc(F)cc2)c(N)c1-c1nc2ccccc2s1 | i | ? | 21µM | i | i | nt
O=C(OCCN1CCN(c2ncc(C(F)(F)F)cc2Cl)CC1)c1ccc(Cl)cc1 | i | i | i | i | i | i
Cc1cc(C)cc(NC2=C(N)C(=O)c3ccccc3C2=O)c1 | i | i | i | 89.1µM | i | i
O=C(CSCc1ccc(Cl)cc1)N1CCOCC1 | i | i | i | i | i | i
Cc1ccc(O)c2ncccc12 | nt | nt | nt | i | i | nt
O=C(Nc1ccc(F)cc1F)c1ccc(-n2cccn2)nc1 | i | ? | i | i | i | i
CCc1ccc(-c2nc(CS(=O)CC(=O)NC3CCCCCC3)c(C)o2)cc1 (stereo not drawn) | i | i | 30µM | i | i | i
Fc1ccccc1Cn1nnc2c(-n3ccnc3)ncnc21 | i | i | 23.8µM | ? | i | i
CCCCCC(=O)Cc1cc(O)cc2c1C(=O)Oc1cc(O)c(C(=O)O)c(CCCCC)c1O2 | i | i | 24µM | ? | i | -76
CCN(CC)c1ccc(C(=O)NNC(=O)CCl)cc1 | i | i | i | i | i | i
SMILES | Rango release inh | Rango complex inh | PLK1 PBD inh | VDR inh | GCN5L2 inh | PI5P4K alpha inh
Clc1ccccc1Cn1nnc2c(N3CCCC3)ncnc21 | i | i | i | i | i | nt
COc1ccc(-c2noc(CSc3nc(N)cc(=O)[nH]3)n2)cc1OC | nt | nt | nt | i | i | nt
C/C(=N\NC(=O)c1cc(C)nc2ccccc12)c1ccco1 | i | i | i | i | i | i
CCC(Cn1nnc2ccccc2c1=O)NC(=O)Nc1ccc(C)c(C)c1 (stereo not drawn) | nt | nt | nt | i | i | nt
COc1ccc(CCN2CCC[C@H](CN3CCc4cc(OC)c(OC)cc4CC3=O)C2)cc1OC | nt | nt | nt | i | i | nt
COc1ccc(NC(=O)c2cnc3sc(N4CCOCC4)nn3c2=O)c(OC)c1 | nt | nt | nt | i | i | nt
COc1ccc(NC(=S)c2ccc3ccccc3n2)cc1 | i | i | 6.7µM | ? | i | i
